# Results: PubChem BioAssay (Tox21)
# “And” between values parts separate entries of the source, which are not always exact repeats. Equal values may be shown once. The source made the active and inactive calls. Entries that show only a call come without a potency. Unless noted, calls come from the whole dose curve; as a rule, active = well fitted curve in the direction sought with a large enough effect in the repeat runs; inconclusive = weak or mixed curves; inactive = no such curve, though single readings can be large; an effect the other way counts as inactive or inconclusive.
# Legend:
# [1] = qHTS assay to identify small molecule antagonists of the thyroid receptor (TR) signaling pathway (AID 743065); note: nearly all actives have a fitted effect of over 55% in size; note: potency is the fitted concentration of half-maximal effect
# Procedure, shortened: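 GH3.TRE-Luc rat pituitary cells carrying two TR response elements driving luciferase were plated for 4 h, given compound plus 1 nM T3 (final), and incubated 23.5 h at 37 C. ONE-Glo luminescence measured reporter inhibition; CellTiter-Fluor fluorescence tracked cytotoxicity.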
# [2] = tested on: thyroid hormone receptor (rat, GH3 cells); assay: qHTS assay to identify small molecule agonists of the thyroid receptor (TR) signaling pathway (AID 743066; calls by dose curve)
# [3] = qHTS assay to identify small molecule antagonists of the estrogen receptor alpha (ER-alpha) signaling pathway - cell viability counter screen (AID 743074; calls by dose curve; note: nearly all actives have a fitted effect of over 45% in size; note: potency is the fitted concentration of half-maximal effect)
# [4] = qHTS assay to identify small molecule antagonists of the estrogen receptor alpha (ER-alpha) signaling pathway using the BG1 cell line - cell viability counter screen (AID 743081);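 note: compound given together with 17beta-estradiol as the ER stimulus; nearly all actives have a fitted effect of over 45% in size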; note: potency is the fitted concentration of half-maximal effect
# Aromatase (Homo sapiens) = Aromatase (Homo sapiens) (UniProt P11511); assay: qHTS assay to identify aromatase inhibitors (AID 743083); note: nearly all actives have a fitted effect of over 55% in size; note: potency is the fitted concentration of half-maximal effect
# Sequence of Aromatase (Homo sapiens) (P11511 whole entry, looked up): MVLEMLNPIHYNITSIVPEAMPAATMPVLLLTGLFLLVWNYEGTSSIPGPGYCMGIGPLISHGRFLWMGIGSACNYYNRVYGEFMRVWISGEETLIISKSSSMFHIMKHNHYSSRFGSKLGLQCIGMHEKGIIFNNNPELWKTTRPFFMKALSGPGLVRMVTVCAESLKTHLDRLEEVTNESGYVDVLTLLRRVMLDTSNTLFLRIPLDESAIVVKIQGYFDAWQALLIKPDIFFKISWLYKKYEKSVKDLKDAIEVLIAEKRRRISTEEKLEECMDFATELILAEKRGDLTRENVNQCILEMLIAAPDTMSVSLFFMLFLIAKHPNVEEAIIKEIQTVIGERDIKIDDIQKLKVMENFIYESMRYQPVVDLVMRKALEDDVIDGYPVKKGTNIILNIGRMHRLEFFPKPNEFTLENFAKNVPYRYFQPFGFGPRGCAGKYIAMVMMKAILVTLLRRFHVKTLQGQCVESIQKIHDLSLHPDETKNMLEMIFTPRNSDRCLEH
# [5] = qHTS assay to identify aromatase inhibitors - cell viability counter screen (AID 743084);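 note: cells stimulated with testosterone during compound exposure; nearly all actives have a fitted effect of over 55% in size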; note: potency is the fitted concentration of half-maximal effect
# [6] = target: Aryl hydrocarbon receptor (Homo sapiens) (UniProt P35869); assay: qHTS assay to identify small molecule that activate the aryl hydrocarbon receptor (AhR) signaling pathway (AID 743085); note: nearly all actives have a fitted effect of over 15% in size; note: potency is the fitted concentration of half-maximal effect;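 for activation: HG2L7.5c1 human HepG2 liver cells with stably integrated DRE-driven firefly reporter; series mostly up to about 70 µM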
# Sequence of Aryl hydrocarbon receptor (Homo sapiens) (P35869 whole entry, looked up): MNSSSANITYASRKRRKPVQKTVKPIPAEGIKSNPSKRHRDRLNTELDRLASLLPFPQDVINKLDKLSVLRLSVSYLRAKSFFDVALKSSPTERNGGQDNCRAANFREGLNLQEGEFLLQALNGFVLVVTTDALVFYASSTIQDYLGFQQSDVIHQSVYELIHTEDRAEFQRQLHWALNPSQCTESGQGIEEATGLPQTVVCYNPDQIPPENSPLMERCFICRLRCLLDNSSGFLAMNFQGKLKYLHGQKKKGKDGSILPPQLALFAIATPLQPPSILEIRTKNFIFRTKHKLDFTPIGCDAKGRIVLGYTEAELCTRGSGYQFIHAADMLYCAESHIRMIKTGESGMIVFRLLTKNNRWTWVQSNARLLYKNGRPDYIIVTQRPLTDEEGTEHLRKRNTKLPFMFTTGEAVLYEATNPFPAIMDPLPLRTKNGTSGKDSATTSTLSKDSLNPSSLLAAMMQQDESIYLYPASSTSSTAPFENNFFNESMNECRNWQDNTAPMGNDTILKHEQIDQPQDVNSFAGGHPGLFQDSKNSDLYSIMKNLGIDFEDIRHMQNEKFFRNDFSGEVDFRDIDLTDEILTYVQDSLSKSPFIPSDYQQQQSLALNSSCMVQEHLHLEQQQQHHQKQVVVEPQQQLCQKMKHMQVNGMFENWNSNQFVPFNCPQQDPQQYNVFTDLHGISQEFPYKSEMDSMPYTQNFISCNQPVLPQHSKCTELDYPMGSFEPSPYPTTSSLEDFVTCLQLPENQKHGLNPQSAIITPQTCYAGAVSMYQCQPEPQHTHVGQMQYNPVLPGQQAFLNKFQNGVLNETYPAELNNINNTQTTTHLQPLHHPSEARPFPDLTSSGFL
# Procedure, shortened: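 HepG2 cells (HG2L7.5c1) stably carrying a firefly luciferase reporter driven by 20 dioxin responsive elements were exposed to compound for 24 h at 37C after a 5 h settling period; luminescence rise (ONE-Glo) indicated activation.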
# [7] = qHTS assay to identify small molecule that activate the aryl hydrocarbon receptor (AhR) signaling pathway - cell viability counter screen (AID 743086); note: nearly all actives have a fitted effect of over 45% in size; note: potency is the fitted concentration of half-maximal effect
# Procedure, shortened: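 HepG2-AhR-luc (HG2L7.5c1) cells, 4000/well, were preincubated 5 h at 37C, exposed to compound in qHTS format for 24 hr at 37C, then given CellTiter-Fluor for 30 min; viability was read as fluorescence in the reporter wells.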
# [8] = target: Peroxisome proliferator-activated receptor gamma (Homo sapiens) (UniProt P37231); assay: qHTS assay to identify small molecule antagonists of the peroxisome proliferator-activated receptor gamma (PPARg) signaling pathway (AID 743191; calls by dose curve; note: series mostly up to about 63 µM; nearly all actives have a fitted effect of over 30% in size)
# Sequence of Peroxisome proliferator-activated receptor gamma (Homo sapiens) (P37231 whole entry, looked up): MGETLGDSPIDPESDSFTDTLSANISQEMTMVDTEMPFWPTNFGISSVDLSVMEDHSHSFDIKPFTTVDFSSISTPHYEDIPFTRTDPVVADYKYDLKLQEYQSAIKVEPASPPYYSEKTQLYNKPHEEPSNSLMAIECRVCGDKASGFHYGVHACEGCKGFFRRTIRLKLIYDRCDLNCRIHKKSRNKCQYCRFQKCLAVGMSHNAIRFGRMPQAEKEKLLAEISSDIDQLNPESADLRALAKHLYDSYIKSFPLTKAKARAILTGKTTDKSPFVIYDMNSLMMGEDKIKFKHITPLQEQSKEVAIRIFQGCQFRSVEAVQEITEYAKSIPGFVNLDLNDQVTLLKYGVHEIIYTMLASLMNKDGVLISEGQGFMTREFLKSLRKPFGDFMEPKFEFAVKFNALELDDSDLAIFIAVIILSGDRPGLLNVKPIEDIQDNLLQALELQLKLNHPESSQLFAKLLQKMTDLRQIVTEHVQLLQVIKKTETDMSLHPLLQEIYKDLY
# Procedure, shortened: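 GeneBLAzer PPARg UAS-bla HEK293H cells carrying a UAS-driven beta-lactamase reporter were plated at 3000 cells/well, preincubated 5 h at 37C, then given compound for 17 h at 37C; LiveBLAzer B/G FRET substrate was read after 1 h at room temperature.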
# [9] = qHTS assay to identify small molecule antagonists of the peroxisome proliferator-activated receptor gamma (PPARg) signaling pathway - cell viability counter screen (AID 743194); note: nearly all actives have a fitted effect of over 55% in size; note: potency is the fitted concentration of half-maximal effect
# Procedure, shortened: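 PPARg-UAS-bla HEK293H cells were plated, rested 5 h at 37 C, then treated with compounds plus rosiglitazone (50 nM final) for 17 h at 37 C; viability was then read by CellTiter-Glo luminescence after 30 min at room temperature.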
# [10] = qHTS assay for small molecule agonists of the antioxidant response element (ARE) signaling pathway (AID 743202; active = well fitted activation curve with a large enough effect in the signal ratio in the repeat runs, not every such curve was filed as active; inconclusive = weak or mixed curves, or effect the other way; inactive = no such curve, though single readings can be large or run the other way; the % refers to the signal ratio)
# Procedure, shortened: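 Read-out: LiveBLAzer B/G FRET substrate fluorescence after 2 h at room temperature, following 16 h compound treatment at 37 C of HepG2 cells carrying an ARE-driven beta-lactamase reporter.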
# [11] = qHTS assay for small molecule agonists of the antioxidant response element (ARE) signaling pathway - cell viability counter screen (AID 743203; calls by dose curve; note: nearly all actives have a fitted effect of over 55% in size; note: potency is the fitted concentration of half-maximal effect)
# Procedure, shortened: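 HepG2 cells carrying ARE-driven beta-lactamase; 2,000 cells/well; 5 hrs plating; compound pinned from DMSO; 16 hrs 37C/5% CO2; CellTiter-Glo added; 30 min RT; luminescence.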
# [12] = qHTS assay for small molecule activators of the heat shock response signaling pathway - cell viability counter screen (AID 743209); note: nearly all actives have a fitted effect of over 50% in size; note: potency is the fitted concentration of half-maximal effect
# Procedure, shortened: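 Luminescence from CellTiter-Glo, added after the beta-lactamase FRET read, gave the viability signal. Cells were HSE-bla HeLa treated with DMSO-dissolved compounds for 5 h at 37 C following overnight plating.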
# [13] = qHTS assay to identify small molecule agonists of the peroxisome proliferator-activated receptor delta (PPARd) signaling pathway - cell viability counter screen (AID 743211); note: nearly all actives have a fitted effect of over 55% in size; note: potency is the fitted concentration of half-maximal effect
# Procedure, shortened: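 PPARd-bla HEK293H cells (UAS-beta-lactamase reporter) were treated with compounds for 17 h at 37 C. Viability was then read in the same wells by CellTiter-Glo luminescence after 30 min at room temperature.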
# [14] = qHTS assay for small molecule activators of the heat shock response signaling pathway (AID 743210; active = well fitted activation curve with a large enough effect in the signal ratio in the repeat runs, with a control signal flat, not every such curve was filed as active; inconclusive = weak or mixed curves; the % refers to the signal ratio; note: series mostly up to about 63 µM)
# Procedure, shortened: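 HSE-bla HeLa cells (beta-lactamase reporter under heat shock response elements) were exposed to compounds for 5 h at 37 C, then loaded with LiveBLAzer B/G FRET substrate for 2.5 h at room temperature before fluorescence reading.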
# [15] = target: Estrogen receptor (Homo sapiens) (UniProt P03372); assay: qHTS assay to identify small molecule antagonists of the estrogen receptor alpha (ER-alpha) signaling pathway (AID 743069; active = well fitted curve in the direction sought with a large enough effect in the signal ratio in the repeat runs, not every such curve was filed as active; inconclusive = weak or mixed curves, or effect the other way; inactive = no such curve, though single readings can be large or run the other way; the % refers to the signal ratio; note: potency is the fitted concentration of half-maximal effect)
# Sequence of Estrogen receptor (Homo sapiens) (P03372 whole entry, looked up): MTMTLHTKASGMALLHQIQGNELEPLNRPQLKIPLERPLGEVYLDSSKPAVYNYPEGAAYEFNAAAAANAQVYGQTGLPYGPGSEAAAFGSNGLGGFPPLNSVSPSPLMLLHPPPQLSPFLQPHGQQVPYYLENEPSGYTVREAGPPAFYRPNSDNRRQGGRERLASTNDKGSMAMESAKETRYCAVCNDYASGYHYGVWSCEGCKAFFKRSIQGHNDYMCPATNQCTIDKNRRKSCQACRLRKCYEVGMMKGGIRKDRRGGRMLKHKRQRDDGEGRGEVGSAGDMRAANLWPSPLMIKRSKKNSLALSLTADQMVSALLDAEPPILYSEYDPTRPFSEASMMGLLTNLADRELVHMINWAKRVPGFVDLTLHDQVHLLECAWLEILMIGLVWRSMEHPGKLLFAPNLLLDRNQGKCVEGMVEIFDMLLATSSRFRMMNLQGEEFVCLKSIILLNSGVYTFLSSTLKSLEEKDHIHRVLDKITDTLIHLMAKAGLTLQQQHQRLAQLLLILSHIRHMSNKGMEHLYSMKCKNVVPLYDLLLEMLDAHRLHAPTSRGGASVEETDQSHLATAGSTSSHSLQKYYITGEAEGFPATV
# Procedure, shortened: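 HEK293 cells stably carrying an ER-alpha-UAS-bla beta-lactamase reporter were pre-cultured overnight in 2% charcoal-stripped FBS medium. Test compounds in DMSO were added together with 17beta-estradiol for 18 hr at 37C. Read-out was fluorescence after 2 hr with LiveBLAzer B/G FRET substrate at room temperature.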
# [16] = target: Estrogen receptor (Homo sapiens) (UniProt P03372); assay: qHTS assay to identify small molecule agonists of the estrogen receptor alpha (ER-alpha) signaling pathway (AID 743075; calls by dose curve; note: potency is the fitted concentration of half-maximal effect)
# [17] = qHTS assay to identify small molecule antagonists of the estrogen receptor alpha (ER-alpha) signaling pathway using the BG1 cell line (AID 743080; calls by dose curve; note: nearly all actives have a fitted effect of over 25% in size; note: potency is the fitted concentration of half-maximal effect)
# Procedure, shortened: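 Antagonist mode: compounds in DMSO were pinned onto BG1-Luc-4E2 cells alongside 17beta-estradiol agonist, incubated 21.5 h, and ERE-driven luciferase measured with ONE-Glo. Cytotoxicity was multiplexed using CellTiter-Fluor fluorescence.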
# [18] = target: Peroxisome proliferator-activated receptor gamma (Homo sapiens) (UniProt P37231); assay: qHTS assay to identify small molecule agonists of the peroxisome proliferator-activated receptor gamma (PPARg) signaling pathway (AID 743094; active = well fitted activation curve with a large enough effect in the signal ratio in the repeat runs, not every such curve was filed as active; inconclusive = weak or mixed curves, or effect the other way; inactive = no such curve, though single readings can be large or run the other way; the % refers to the signal ratio; note: potency is the fitted concentration of half-maximal effect)
# Procedure, shortened: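 Beta-lactamase FRET fluorescence was the read-out after a 1 h room-temperature substrate step, following 17 h compound treatment at 37C of HEK293H cells expressing a UAS-driven bla reporter responsive to PPARg.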
# [19] = target: Estrogen receptor (Homo sapiens) (UniProt P03372); assay: qHTS assay to identify small molecule agonists of the estrogen receptor alpha (ER-alpha) signaling pathway using the BG1 cell line (AID 743079); note: nearly all actives have a fitted effect of over 20% in size
Compound,Potency [1],outcome [2],Potency [3],Potency [4],Potency (Aromatase (Homo sapiens)),Potency [5],Potency [6],Potency [7],Potency [8],Potency [9],Potency [10],Potency [11],Potency [12],Potency [13],Potency [14],Potency [15],Potency [16],Potency [17],Potency [18],Potency [19]
O=[N+]([O-])c1ccc(F)c(Cl)c1,inactive,inactive,inactive,inactive,inactive,inactive,inactive,inactive,inactive,inactive,inactive,inactive,inactive,inactive,–,–,–,–,–,–
O=C1NC(=O)[C@@H]2CC=CC[C@H]12,inactive,inactive,inactive,inactive,–,–,–,inactive,–,inactive,–,inactive,inactive,inactive,inactive,–,–,–,–,–
Cc1ccc(C(=O)O)cc1,inactive,inactive,inactive,inactive,inactive,inactive,inactive,inactive,–,inactive,inactive,inactive,inactive,inactive,inactive,–,–,–,–,–
Cc1cc(-n2nc3ccc(Cl)cc3n2)c(O)c(C(C)(C)C)c1,inactive,inactive,inactive,inactive,–,–,–,inactive,–,inactive,inactive,–,inactive,inactive,inactive,–,–,–,–,–
CN(C)c1ccc(C(=C2C=CC(=[N+](C)C)C=C2)c2ccc(N(C)C)cc2)cc1,1.33 µM (active) and 431 nM (active) and 545 nM (active),–,10.7 µM (active) and 8.67 µM (active) and 24.5 µM (active),13.3 µM (active) and 12.1 µM (active) and 24.3 µM (active),2.98 µM (active) and 608 nM (active) and 864 nM (active),10.6 µM (active) and 3.05 µM (active) and 7.7 µM (active),2.42 µM (active),9.44 µM (active) and 19.2 µM (active) and 24.3 µM (active),–,1.94 µM (active) and 1.95 µM (active) and 5.96 µM (active),–,9.64 µM (active) and 10.9 µM (active) and 11.9 µM (active),1.73 µM (active) and 4.36 µM (active) and 6.68 µM (active),6.88 µM (active) and 7.76 µM (active) and 8.41 µM (active),–,34.7 µM [cytotoxic] (active),3.07 µM [inconclusive] (active),2.42 µM (active) and 3.86 µM (active),8.49 µM (active),–
Cc1nc(-c2ccc(Cl)cc2)oc1COC(C)(C)C(=O)O,inactive,inactive,inactive,inactive,–,–,–,inactive,–,inactive,inactive,inactive,–,inactive,inactive,–,–,–,–,–
O=c1[nH]c2ccccc2n1CCCN1CCN(C(c2ccccc2)c2ccccc2)CC1,23.7 µM (active),inactive,inactive,–,inactive,inactive,–,26.6 µM (active),–,inactive,–,29.8 µM (active),inactive,29.8 µM (active),–,–,–,–,–,–
O=C1c2ccccc2C(=O)N1SC1CCCCC1,24.3 µM (active) and 15.4 µM (active),inactive,–,inactive,43.2 µM (active),27.3 µM (active) and 24.3 µM (active),inactive,inactive,–,54.9 µM (active),–,48.5 µM (active) and 34.4 µM (active),54.9 µM (active),48.9 µM (active) and 49 µM (active),–,–,inactive,inactive,–,inactive
